The list is not random: actives were taken first. Their share in the collection is about 12%.
G9a inh: qHTS Assay for Inhibitors of Histone Lysine Methyltransferase G9a; G9a H3K9 monomethylation, AlphaScreen, 2 h; Potency, µM (doses to about 102 µM), without a hit: at the highest dose activity, negative = inhibition, hits mostly inhibitors; Histone-lysine N-methyltransferase EHMT2 (Homo sapiens), Q96KQ7; 8.8% of 350,000 active; further: on the % scale 0 is the no-effect control and ±100 the full control effect; nearly all actives have a fitted effect of over 75% in size
Target sequence (Q96KQ7 913-1193 limits assumed): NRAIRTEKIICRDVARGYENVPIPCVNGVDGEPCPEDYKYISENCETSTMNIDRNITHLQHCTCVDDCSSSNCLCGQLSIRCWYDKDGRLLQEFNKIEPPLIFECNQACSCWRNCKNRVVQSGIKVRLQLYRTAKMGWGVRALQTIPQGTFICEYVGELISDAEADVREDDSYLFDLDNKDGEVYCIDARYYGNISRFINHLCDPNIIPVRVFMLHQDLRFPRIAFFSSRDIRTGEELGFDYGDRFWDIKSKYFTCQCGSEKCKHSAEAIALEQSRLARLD
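Chemiluminescent proximity detection of H3K9 monomethylation, read after 10 min bead incubation in the dark. Reaction: 20 nM G9a, 500 nM biotin-H3K9 peptide, 20 uM SAM cofactor, 2 h, room temperature, following 15 min enzyme-compound preincubation.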
JMJD2A Tudor: qHTS Assay for Inhibitors of JMJD2A-Tudor Domain; Lysine-specific demethylase 4A (Homo sapiens), O75164; AlphaScreen JMJD2A-Tudor / H3K4me3 peptide binding; Potency, µM (series often up to 114 µM), for the others: at the top dose activity change, negative = inhibition, most hits filed as inhibitors; 4.4% of 390,000 active; AID 504339, 2011; further: on the % scale 0 is the no-effect control and ±100 the full control effect; nearly all actives have a fitted effect of over 50% in size
HP1b chromo inh: HTS for Inhibitors of HP1-beta Chromodomain Interactions with Methylated Histone Tails | AlphaScreen HP1-beta / biotin-H3K9me3 peptide binding | Chromobox protein homolog 1 (Homo sapiens), P83916 | Potency, µM (doses to about 114 µM), without a hit: at the top dose activity change, negative = inhibition, most hits filed as inhibitors | 0.56% of 390,000 active | AID 540317, 2011; further: nearly all actives have a fitted effect of over 70% in size
Target sequence (P83916 whole entry, looked up): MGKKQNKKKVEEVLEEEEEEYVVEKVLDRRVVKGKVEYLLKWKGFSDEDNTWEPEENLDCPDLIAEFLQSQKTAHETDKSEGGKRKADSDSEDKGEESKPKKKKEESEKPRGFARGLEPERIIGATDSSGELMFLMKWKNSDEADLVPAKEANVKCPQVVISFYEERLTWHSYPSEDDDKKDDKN
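Compound inhibition of the preformed complex between 50 nM HP1-beta and 50 nM biotinylated H3K9me3 peptide was read by AlphaScreen. Buffer was PBS pH 7.4 with 0.01% Tween-20. Incubations ran 30 min at room temperature, with 10 ug/mL donor/acceptor beads.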
Sfp PPTase inh: qHTS Assay for Inhibitors of Bacillus subtilis Sfp phosphopantetheinyl transferase (PPTase) | Potency, µM, inactives show largest response in the series, negative = inhibition, hits mostly inhibitors | Biochemical Sfp PPTase activity, qHTS | 4'-phosphopantetheinyl transferase ffp (Bacillus subtilis), Q9F4F7 | AID 1490, 2009 | 3.5% of 310,000 active;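 further: the enzyme is Sfp with the accession as filed and its product quenches rhodamine fluorescence; 0% = enzyme reaction without inhibitor and -100% = no enzyme wells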
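Compounds were incubated with enzyme (final 15 nM) for 15 min at room temperature before substrate addition started the reaction. Fluorescence at 525 nm excitation, 598 nm emission was recorded immediately and after 30 minutes.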
BAZ2B block: qHTS Assay for Inhibitors of BAZ2B; 4.4% of 360,000 active; Potency, µM (highest dose often 114 µM), inactives show at the highest dose activity change, negative = inhibition, actives largely listed as inhibitors; AlphaScreen BAZ2B-H3K14Ac peptide displacement; AID 504333, 2011; further: on the % scale 0 is the no-effect control and ±100 the full control effect; nearly all actives have a fitted effect of over 60% in size
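BAZ2B 50 nM plus b-H3(5-23)K14Ac 50 nM, PBS pH 7.4/0.01% Tween-20, 30 min RT; compound added (max 110 uM), 30 min RT; streptavidin donor/Ni-chelate acceptor beads 10 ug/mL final, 20 min dark; AlphaScreen read.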
* = called active by the depositor; ? = inconclusive; nt = no result given; ! = a repeat was not active; [ ] = dose if it differs, or a comment. The call rests on the fitted dose curve; in most records, active means well fitted curve in the direction sought with a large enough effect; inconclusive means small, poorly fitted or top-dose-only effect, or another doubt; inactive means no such curve, though single readings can be large; an effect the other way counts as inactive or inconclusive. Potency means the concentration at half of the fitted maximal effect.

SMILES | G9a inh | JMJD2A Tudor | HP1b chromo inh | Sfp PPTase inh | BAZ2B block
Cc1ccc(C)c(NC(=S)N(C)CCc2ccccn2)c1 | -16%[59 µM] | ? | 36% | -30% | -4%
Cc1ccc(N/C=C2/Sc3ccccc3NC2=O)cc1 | -48% | -16% | 56% | 0% | -23%
CCOC(=O)c1cccc(NC(=O)CCn2cccc2)c1 | 40µM* | -34% | -4% | 16% | ?
CN(C(=O)CC1C(=O)NCCN1Cc1cccc(F)c1F)C1CCOCC1 (centres undefined) | ? | -4% | 46% | -3% | -13%
CC1CCN(c2ccc(/C=N/n3nnnc3N)cc2[N+](=O)[O-])CC1 | 0% | -8% | 11% | 11% | ?
O=C(Nc1ccc(F)cc1)c1cc(-c2ccccc2)no1 | -23% | -1% | 31% | 23% | -23%
Cc1sc(NC(=O)c2ccco2)c(CN2CCN(c3ccc(F)cc3)CC2)c1C | 1% | -32% | 4% | -7% | 1%
O=C(CSC1=Nc2ccccc2C2=NC(Cc3c[nH]c4ccccc34)C(=O)N12)NC1CCCCC1 (centres undefined) | 50µM* | -13% | 2% | -12% | -8%
Cc1nc(N)sc1-c1csc(N(C)c2ccc(O)cc2)n1 | 45µM* | 56µM* | -54% | 6% | -69%
C[C@H](NC(=O)c1ccc(Cl)cc1)C(=O)OCn1nnc2ccccc2c1=O | nt | ? | 27% | nt | nt
C=CCOc1ccc(C(c2c(C(=O)O)[nH]c3ccccc23)c2c(C(=O)O)[nH]c3ccccc23)cc1 | 35µM* | 79µM* | 71µM* | -3% | 50µM*
CN(C)c1ccc(C(C(=O)NCC2CCCO2)N(C(=O)c2snc(C(N)=O)c2N)c2ccc3c(c2)OCO3)cc1 (centres undefined) | 40µM* | ? | -7%[57 µM] | -10% | ?
NC(=O)CSc1nc2ccccc2c(=O)n1CCc1ccccc1 | 79µM* | -2% | 24% | -8% | 8%
COc1ccc(C2C(C(C)=O)=C(O)C(=O)N2CCN(C)C)cc1OC (centres undefined) | 50µM* | nt | nt | 13% | -11%
O=S(=O)(c1ccc(-c2csc(=Nc3ccc(F)cc3)n2CCCCCCO)cc1)N1CCCC1 | 13µM* | 40µM* | ? | nt | ?
COC(=O)c1ccc(CSc2ccc3nnc(-c4cccnc4)n3n2)o1 | 25µM* | nt | nt | 1% | -15%
CNc1c2c(nn1C)CCCC2 | ? | 20µM*! | 40µM*! | -2% | ?
Clc1ccccc1C1=CC(c2ccco2)n2ncnc2N1 (centres undefined) | 35µM* | -14% | 20% | 8% | -22%
C/C(=N\NC(=O)c1cc([N+](=O)[O-])cc([N+](=O)[O-])c1)c1ccco1 | nt | -13% | 18% | 35µM* | -10%
COc1ccc(N2CCN(S(=O)(=O)CCNC(=O)COc3cccc(OC)c3)CC2)cc1 | -15% | -7% | 32% | 27% | -14%
O=C(O)c1ccc2c(=O)[nH]c(CCl)nc2c1 | 56µM* | ? | 84% | 10% | -39%
COc1ccccc1-c1nc(SCc2ccccn2)n[nH]1 | 50µM* | -14% | 17% | 9% | 10%
CC(=O)NCC(=O)OCc1ccc([N+](=O)[O-])cc1 | -4% | -11% | 21% | 5% | -6%
CCCCn1c(N)c(N(CC(C)C)C(=O)c2ccco2)c(=O)[nH]c1=O | 50µM* | 4% | 27% | nt | 9%
COc1ccc(Br)cc1/C=N/N1CCN(Cc2ccccc2)CC1 | ? | 40µM* | ? | 7% | 28µM*
SMILES | G9a inh | JMJD2A Tudor | HP1b chromo inh | Sfp PPTase inh | BAZ2B block
COc1cc(C(c2nnnn2C(C)(C)C)N2CCN(c3nc4ccccc4s3)CC2)ccc1O (centres undefined) | 2.2µM* | ? | ? | 25µM* | ?
O=C(Cc1cccc(NC(=O)C2CCN(C(=O)C3CC3)CC2)c1)Nc1cccc(C(=O)N2CCCC2)c1 | -35%[2.33 µM] | -15% | 36% | nt | 6%
Cc1nn(Cc2ccccc2)c2sc(C(=O)NCc3cccnc3)cc12 | 7%[59 µM] | -14% | 36% | -6% | 11%
O=C1NC(=S)S/C1=C\c1coc2ccc(O)cc2c1=O | 45µM* | -1%[11.4 µM] | 12% | 2% | ?
O=C(O)C/C=C(/NC(=O)OCc1ccccc1)C(=O)OCc1ccccc1 | ? | 4% | 56% | 8% | nt
Cc1cccc(C)c1NC(=O)C1(NC(=O)c2cnccn2)CCCCC1 | 14% | -8% | 37% | 20% | 0%
CCNC(=S)N(Cc1ccco1)Cc1cc2cc(OCC)ccc2[nH]c1=O | 45µM* | -21% | 11% | 10µM* | ?
O=c1cc(N2CCCCC2)c(-c2ccccc2)nn1Cc1cccc(Cl)c1 | 3% | 2% | 40% | 35µM* | -21%
CCOC(=O)c1c(NC(=O)COc2ccc(CC)cc2)sc2c1CCCC2 | -3%[59 µM] | 14% | 43% | nt | 12%
COc1ccc2c(c1)nc(SCC(=O)c1ccc(Br)s1)n2C | 40µM* | 56µM* | -11% | 56µM* | ?
O=C(Cn1ccc2cc(S(=O)(=O)N3CCCC3)ccc21)NCc1ccco1 | ? | 79µM* | -18% | 5% | -11%[57.1 µM]
Cc1ccc(C)c(NC(=O)CSc2n[nH]c(-c3ccccn3)n2)c1 | 61% | 1.3µM* | 15% | -15% | 4.5µM*
Cc1c(C(=O)O)sc2nc(CSc3ncc(C(F)(F)F)cc3Cl)[nH]c(=O)c12 | 8%[59 µM] | 50µM* | ? | -8% | 50µM*
N#Cc1c(Nc2ccccc2)c(C=NCCN2CCOCC2)c[nH]c1=O | nt | -18% | 45% | -20% | -2%
COCc1nnc(NC(=O)CCSc2ccccc2)s1 | -21%[2.33 µM] | -7% | 24% | -11% | -8%
O=C(CCc1cn(Cc2ccc(F)cc2)c2ccccc12)N1CCOCC1 | ? | -19% | 14% | 6% | -27%
Cc1ccc(OC(C)C(=O)N2CC(=O)Nc3ccccc32)cc1 (centres undefined) | 3.5µM* | -13% | 23% | 13% | -8%
CNC(=S)N/N=C/c1ccc(-c2ccc(Cl)c([N+](=O)[O-])c2)o1 | nt | -25% | 10% | -14% | 79µM*
COc1ccc(-c2nnc(SCC(=O)NC3CCCCC3)n2N)cc1 | 45µM* | -10% | 34% | nt | 7%
O=c1c2ccccc2nc(SCc2ccccc2F)n1C1CCCC1 | 41%[59 µM] | -4% | 40% | 12% | 2%
O=C(CN1C(=O)c2ccccc2S1(=O)=O)Nc1ccc([N+](=O)[O-])cc1 | nt | -21% | 6% | nt | nt
